Here are results for 55 molecules from PubChem BioAssay AID485297 (National Center for Advancing Translational Sciences (NCATS), 2010).

In all, about 320,000 compounds went through this assay and about 9,100 (2.8%) were called active. Roughly 3% stayed inconclusive and do not appear here. Shown is part of a subset that was picked to be rich in actives. A number with no mark means an inactive call. The call rests on the fitted dose curve; in most records, active means well fitted activation curve with a large enough effect; inconclusive means small, poorly fitted or top-dose-only effect; inactive means no such curve, though single readings can be large or run the other way.
Potency means the concentration at half of the fitted maximal effect.

This assay in a line: qHTS Assay for Rab9 Promoter Activators. Further: nearly all actives have a fitted effect of over 60% in size. On activation, negative = inhibition: % of control where 0% means no effect. The settings on record: Huh7 Rab9 promoter-luciferase reporter, luminescence, 24 h; series mostly up to 9.22 µM; activation, negative = inhibition: at the top concentration. The method, boiled down: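 Promoter activation is measured as luciferase luminescence in Huh7 cells stably transfected with a Rab9 promoter–luciferase construct, following 24 h compound exposure at 37 °C and 10 min reagent incubation at ambient temperature.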
As for `Cc1cc(NC(=O)CCC(=O)N(CC(=O)NCC2CCCO2)c2ccccc2)no1` (stereo not given), the “activation, negative = inhibition” value is 3.92%. Regarding `O=C(NNc1ccccn1)c1ccc(Cl)nc1`, the “activation, negative = inhibition” value was -6.69%. Same read-out and setting: the value for `Brc1ccc(CN2CC[C@H]3C=CCc4cccc(c43)C2)cc1` was -3.17%.

For the molecule `COc1ccc(-c2csc(-c3cccs3)n2)cc1OC`, the Potency is 1780 nM (active). On to `CCN(CC(=O)Nc1ccccc1C(=O)NC1CC1)Cc1cccs1`, for which the “activation, negative = inhibition” value was 3.29%. For the molecule `O=C(Nc1nc2cc3c(cc2s1)OCCO3)c1cccc(S(=O)(=O)N2CCOCC2)c1`, the “activation, negative = inhibition” value was 6.06%. As for `COc1ccc(-c2csc(NC3OC(=O)c4ccccc43)n2)cc1` (stereo not given), the “activation, negative = inhibition” value was 3.91%. For `COc1ccc(CNC(=O)COc2ccccc2C(=O)c2cnn(-c3ccccc3)c2)cc1OC`, the “activation, negative = inhibition” value is 21.1%. On to `COc1ccc(OC)c(CN2CCN(C(=O)CNC(=O)c3cc(C)cc(C)c3)CC2)c1`, for which the “activation, negative = inhibition” value was -0.729%. Turning to `C/C(=N\NC(=O)c1nc(C)cc(C)n1)c1ccccc1`, the Potency is 1780 nM (active). As for `CC(=O)NC(=S)Nc1ccc(NC(=O)c2cccnc2)cc1`, the “activation, negative = inhibition” value was -0.126%. In the case of `Cc1ccc2c(c1)C1CN(C)CCC1N2S(=O)(=O)c1cccc(F)c1` (stereo not given), the “activation, negative = inhibition” value is -2.38%. On to `Cc1ccccc1NC(=O)C1CCN(C(=O)NC2CCCCC2)CC1`, for which the “activation, negative = inhibition” value was -3.27%. Turning to `O=C(Nc1ccc(S(=O)(=O)N2CCCC2)cc1Cl)C1=COCCO1`, the “activation, negative = inhibition” value was 2.73%. `O=c1oc2ccc(C#CC3(O)CCCCC3)cc2cc1-n1cc(-c2ccsc2)nn1`: the “activation, negative = inhibition” value was -3.91%. As to `COc1ccc2c(c1OC)C(=O)c1ccccc1C2=O`, the Potency is 3980 nM (active). For the molecule `O=C(Cc1cccs1)NCc1cccc(C(F)(F)F)c1`, the Potency is 2510 nM (active). Turning to `CCOc1ccc(-n2c(SCC(N)=O)nnc2-c2ccco2)cc1`, the “activation, negative = inhibition” value is 0.124%. Consider `Cc1ccc(-c2csc(NC3OC(=O)c4ccccc43)n2)cc1` (stereo not given), for which the “activation, negative = inhibition” value is -3.39%. On to `O=C(CSc1nnc(Nc2ccccc2)s1)Nc1cccnc1Cl`, for which the “activation, negative = inhibition” value is 0.496%. For `CCN(C(=O)COC(=O)Cc1c(F)cccc1Cl)c1c(N)n(Cc2ccccc2)c(=O)[nH]c1=O`, the “activation, negative = inhibition” value is -0.28%.

On to `CC1CCN(c2c(NCc3ccc(C(=O)NCc4ccccc4)cc3)c(=O)c2=O)CC1`, for which the “activation, negative = inhibition” value was 0.271%.

For `COc1ccc(-c2nnc3ccc(SCc4ccccc4)nn23)cc1`, the “activation, negative = inhibition” value was -1.55%. Take `COc1ccc(C)cc1N(C(=O)Cn1nnc(-c2ccc(C)o2)n1)C(C(=O)NC1CCCC1)c1ccncc1` (stereo not given): the “activation, negative = inhibition” value is -0.715%. Turning to `Cc1nn(C)c(Cl)c1CN1CCC(n2nccc2NC(=O)C2CCCC2)CC1`, the “activation, negative = inhibition” value was -5.14%. As for `Nc1nc(SCC(=O)Nc2ccc(Cl)c([N+](=O)[O-])c2)n[nH]1`, the “activation, negative = inhibition” value was -2.62%. Regarding `CCc1cccc(C)c1NC(=O)COC(=O)CC1CCCC1`, the “activation, negative = inhibition” value was 0.691%. On to `CC(=O)NC1C(Oc2ccc(C)cc2)OC2COC(c3ccco3)OC2C1O` (stereo not given), for which the “activation, negative = inhibition” value is -3.88%. As for `Cc1[nH][nH]c(=O)c1N=Nc1ccccc1`, the “activation, negative = inhibition” value was 12%. `Cc1c(C(=O)Nc2ccccn2)oc2ccc(Br)cc12`: the Potency was 3550 nM (active). As to `COc1ccc(OCc2cccc(C(=O)N3CCCC3)c2)cc1`, the Potency is 398 nM (active). On to `CC1Cc2ccccc2N1S(=O)(=O)c1cccc(C(=O)NCC(c2ccco2)N2CCCC2)c1` (stereo not given), for which the “activation, negative = inhibition” value was -2%. Regarding `Cc1ccc(Nc2nc(-c3ccc(O)cc3O)cs2)nc1`, the Potency is 1410 nM (active). Turning to `COc1ccccc1N1CCN(C(=O)Cn2nnc(-c3cccs3)n2)CC1`, the “activation, negative = inhibition” value was -2.68%.

On to `COc1ccc2nc(SCc3ccccc3)nc(C)c2c1`, for which the Potency is 1410 nM (active). Turning to `CN(CC(=O)Nc1ccc(F)c(F)c1F)C(=O)Cn1cnc2c1c(=O)n(C)c(=O)n2C`, the “activation, negative = inhibition” value is 0.736%. Regarding `Cc1csc(SCC(=O)N(c2ccccc2)C(C)C)n1`, the “activation, negative = inhibition” value is -4.73%. For `Cc1noc(C)c1COc1ccc(C(=O)NCCOc2ccccc2)cc1`, the “activation, negative = inhibition” value was 20.5%.

In the case of `O=C1C=C(c2cccc(Cl)c2)C[C@@H](c2ccc(F)cc2)C1`, the “activation, negative = inhibition” value was -3%. For `CC(C)c1ccc(S(=O)(=O)N2CCN(C(C)C(=O)NC3CCCC3)CC2)cc1` (stereo not given), the “activation, negative = inhibition” value is -5.78%. In the case of `O=C(Nc1ccc(Cl)cc1)OCc1cc(-c2ccccc2)on1`, the “activation, negative = inhibition” value was 0.695%. Consider `CCCCCCCCC(=O)NCCOc1ccccc1`, for which the “activation, negative = inhibition” value is 0.417%. Turning to `O=C(CSc1nnc(-c2ccc([N+](=O)[O-])cc2)o1)Nc1ccccn1`, the Potency is 398 nM (active). For `COc1ccc(-c2cn3ccsc3n2)cc1`, the Potency is 708 nM (active). Regarding `COc1ccc(-c2csc(Cc3nc(O)cs3)n2)cc1`, the Potency was 1000 nM (active). Consider `O=C(Nc1nnc(-c2ccco2)o1)c1ccc(S(=O)(=O)N2CCOCC2)cc1`, for which the “activation, negative = inhibition” value is -11.2%. On the same count and under the same terms, the value for `c1ccc2cc(CCCc3cc4ccccc4cn3)ncc2c1` was -1.89%; that for `CC(NS(=O)(=O)c1ccc(Cl)cc1)C(=O)Nc1ccc2c(c1)OCCO2` (stereo not given) was 5.09%. As to `Cc1cccc(NC(=O)Nc2nnc(-c3ccccc3)o2)c1`, the “activation, negative = inhibition” value is -3.39%.

Consider `Cc1cc(C(=O)NNC(=O)c2ccccc2O)c(C)o1`, for which the “activation, negative = inhibition” value was -2.2%. `Cc1nc(-c2ccc(Cl)cc2)sc1C(=O)CBr`: the “activation, negative = inhibition” value was 5.69%. On the same count and under the same terms, the value for `Cc1ccc(C(=O)N/C(=C/c2cccs2)C(=O)NCC2CCCO2)cc1` (stereo not given) was -0.356%. As for `Cc1ccc2cc(/C=N/NC(=O)[C@@H]3CCCN3)c(Cl)nc2c1`, the “activation, negative = inhibition” value is -0.292%. Consider `CCOc1cc(CNCc2ccccn2)ccc1OCC(=O)NC(C)(C)C`, for which the “activation, negative = inhibition” value is -0.141%.

Take `COc1ccc(-c2noc(CSc3ccc(C)cc3)n2)cc1`: the “activation, negative = inhibition” value is -4.26%.
